Structures are written as SMILES. Results filed as inconclusive are left out. Activity calls are given as the source filed them. Calls come from the whole dose curve; as a rule, active = well fitted cell-killing curve with a large enough effect; inconclusive = small, poorly fitted or top-dose-only effect, or effect the other way; inactive = no such curve, though single readings can be large or run the other way.
Potency is the fitted concentration of half-maximal effect.

The first experiment is described as follows: Quantitative High-Throughput drug screen in 47 multiple myeloma cell lines against the NCATS MIPE library collection: OPM1_PLB cell viability assay (AID 1918989). Note: nearly all actives have a fitted effect of over 40% in size. The note with it: CellTiter-Glo, 48 h; series mostly up to 45.8 µM; viability (% of control): at the top concentration. A digest of the protocol: (§1)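 Myeloma cells (500/well) treated with MIPE 4.0 compounds for 48 h at 37 °C, 5% CO2. Viability read as ATP via CellTiter-Glo luminescence after 5 min at RT; DMSO-only wells = 100%, media-only = 0% viability.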
(In general: Cellular ATP, detected with luciferase, serves as a proxy for viable cell number.)
With `Cc1cccc(C=NNc2cc(N3CCOCC3)nc(OCCc3ccccn3)n2)c1`, the Potency was 4.18 µM (active).

Regarding `CCNC(=O)Nc1ccc2ncc(Nc3ccc(C)cc3)nc2n1`, the Potency was 7.43 µM (active).

For `NC(=O)c1cccc2cn(-c3ccc([C@@H]4CCCNC4)cc3)nc12`, the “viability (% of control)” value is 120% (inactive).

In the case of `COc1cc(C(C)C)c2c(c1)S(=O)(=O)N(COc1cc(=O)n3cccc(OCCN4CCCCC4)c3n1)C2=O`, the Potency was 23.5 µM (active).

For `CC(=O)c1c(C)c2cnc(Nc3ccc(N4CCNCC4)cn3)nc2n(C2CCCC2)c1=O`, the Potency was 18.7 µM (active).

As to `CC(=O)SC[C@@H](C)C(=O)N1CCC[C@H]1C(=O)N[C@@H](Cc1ccccc1)C(=O)O`, the “viability (% of control)” value is 151% (inactive).

In the case of `COc1ccc(OC)c(-c2nnc3ccc(-c4ccc(OC)c(O[C@@H]5CCOC5)c4)nn23)c1`, the Potency is 8.33 µM (active).

For `COc1ccc(CC2c3cc(OC)c(OC)cc3CC[N+]2(C)CCC(=O)OCCCCCOC(=O)CC[N+]2(C)CCc3cc(OC)c(OC)cc3C2Cc2ccc(OC)c(OC)c2)cc1OC` (stereo not drawn), the viability (% of control) was 96.3% [at 5.15 µM] (inactive).

Consider `CCN1CCN(Cc2ccc(-c3cc4c(N[C@H](C)c5ccccc5)ncnc4[nH]3)cc2)CC1`, for which the Potency was 0.372 µM (active).

As to `Nc1ccn([C@@H]2CS[C@H](CO)O2)c(=O)n1`, the “viability (% of control)” value is 110% [at 92.2 µM] (inactive).

Take `COc1cc(Nc2ncc(F)c(Nc3ccc4c(n3)N(COP(=O)(O)O)C(=O)C(C)(C)O4)n2)cc(OC)c1OC`: the Potency was 1.87 µM (active).

As for `C[C@]12CC[C@H](O)CC1=CCC1C2CC[C@]2(C)C(n3cnc4ccccc43)=CCC12` (stereo partly drawn), the “viability (% of control)” value was 143% (inactive).

`COc1cccc(-c2ccc(NC(=O)C3=C(C(=O)O)CCC3)c(F)c2)c1`: the Potency is 6.62 µM (active).

On to `C[C@@H]1CN(CC(=O)Nc2ccc3c(c2)Cc2cccc(-c4cc(=O)cc(N5CCOCC5)o4)c2S3)C[C@H](C)O1`, for which the Potency was 16.6 µM (active).

As to `COc1cccc(Nc2c(C(N)=O)cnc3c(C)cc(S(=O)(=O)c4cccc(C(=O)N(C)C)c4)cc23)c1`, the “viability (% of control)” value was 140% [at 23.2 µM] (inactive).

On to `Cc1coc2c1C(=O)C(=O)c1c-2ccc2c1CCCC2(C)C`, for which the Potency was 20.9 µM (active).

With `CCCn1c(=O)c2[nH]c(-c3cnn(Cc4cccc(C(F)(F)F)c4)c3)nc2n(CC)c1=O`, the “viability (% of control)” value was 127% (inactive).

For `O=C(O)Cn1nnc(-c2cc(N3CCC(Oc4cc(F)ccc4Br)CC3)no2)n1`, the “viability (% of control)” value was 147% (inactive).

In the case of `CN(C)c1nc(Cc2ccc(NC(=O)c3ccc4ccccc4c3)cc2)nc(Cl)c1CC(=O)O`, the “viability (% of control)” value was 142% (inactive).

On to `COC(=O)C1=C(C)NC(C)=C(C(=O)OCCN2CCN(C(c3ccccc3)c3ccccc3)CC2)C1c1cccc([N+](=O)[O-])c1` (stereo not drawn), for which the “viability (% of control)” value was 134% (inactive).

A further experiment can be described thus: Quantitative High-Throughput drug screen in 47 multiple myeloma cell lines against the NCATS MIPE library collection: SKMM1_PLB cell viability assay (AID 1919863). Note: nearly all actives have a fitted effect of over 35% in size. The note with it: SKMM1 myeloma viability, CellTiter-Glo ATP, 48 h; viability: active compounds read low. The procedure, abridged: as §1
Take `Cc1cccc(C=NNc2cc(N3CCOCC3)nc(OCCc3ccccn3)n2)c1`: the Potency is 16.6 µM (active).

By viability is commonly meant a read-out of living cells in per cent, often relative to untreated cells. Consider `CCNC(=O)Nc1ccc2ncc(Nc3ccc(C)cc3)nc2n1`, for which the viability is 139% (inactive).

For the molecule `CC(=O)c1c(C)c2cnc(Nc3ccc(N4CCNCC4)cn3)nc2n(C2CCCC2)c1=O`, the Potency is 16.6 µM (active).

For `CC(=O)SC[C@@H](C)C(=O)N1CCC[C@H]1C(=O)N[C@@H](Cc1ccccc1)C(=O)O`, the viability is 151% (inactive).

Consider `COc1ccc(OC)c(-c2nnc3ccc(-c4ccc(OC)c(O[C@@H]5CCOC5)c4)nn23)c1`, for which the Potency was 18.7 µM (active).

Take `Nc1ccc(S(=O)(=O)Nc2ncccn2)cc1`: the viability was 155% (inactive).

With `Cc1ccc2nc(NC(=O)CSc3nc4c(c(=O)n3-c3ccccc3)SCC4)sc2c1`, the Potency is 11.8 µM (active).

As for `COc1cccc(-c2ccc(NC(=O)C3=C(C(=O)O)CCC3)c(F)c2)c1`, the Potency is 5.9 µM (active).

With `COc1cccc(Nc2c(C(N)=O)cnc3c(C)cc(S(=O)(=O)c4cccc(C(=O)N(C)C)c4)cc23)c1`, the viability is 113% (inactive).

For the molecule `O=C(O)Cn1nnc(-c2cc(N3CCC(Oc4cc(F)ccc4Br)CC3)no2)n1`, the viability was 126% (inactive).

As to `COC(=O)C1=C(C)NC(C)=C(C(=O)OCCN2CCN(C(c3ccccc3)c3ccccc3)CC2)C1c1cccc([N+](=O)[O-])c1` (stereo not drawn), the viability was 126% (inactive).

The next experiment can be described thus: Quantitative High-Throughput drug screen in 47 multiple myeloma cell lines against the NCATS MIPE library collection: U266_ATCC cell viability assay (AID 1919864). Note: nearly all actives have a fitted effect of over 35% in size. The note with it: U266 myeloma viability, CellTiter-Glo ATP luminescence, 48 h; series mostly up to 45.8 µM; viability (% of DMSO control): at the top concentration. A digest of the protocol:
as §1
As for `Cc1cccc(C=NNc2cc(N3CCOCC3)nc(OCCc3ccccn3)n2)c1`, the Potency is 6.62 µM (active).

Turning to `NC(=O)c1cccc2cn(-c3ccc([C@@H]4CCCNC4)cc3)nc12`, the “viability (% of DMSO control)” value was 112% (inactive).

As for `O=C(c1cncc(Br)c1)N1CCC(N2CCCC2)CC1`, the “viability (% of DMSO control)” value is 122% (inactive).

On to `C[C@@H]1COC(Nc2ccc3ncnc(Nc4ccc(OCc5nccs5)c(Cl)c4)c3c2)=N1`, for which the Potency is 18.7 µM (active).

As to `CN(C1CCc2c(c3ccccc3n2CC(=O)O)C1)S(=O)(=O)c1ccc(F)cc1` (stereo not drawn), the Potency is 18.7 µM (active).

In the case of `CC(=O)c1c(C)c2cnc(Nc3ccc(N4CCNCC4)cn3)nc2n(C2CCCC2)c1=O`, the Potency was 20.9 µM (active).

On to `COc1ccc(OC)c(-c2nnc3ccc(-c4ccc(OC)c(O[C@@H]5CCOC5)c4)nn23)c1`, for which the Potency was 7.43 µM (active).

With `COc1ccc(CC2c3cc(OC)c(OC)cc3CC[N+]2(C)CCC(=O)OCCCCCOC(=O)CC[N+]2(C)CCc3cc(OC)c(OC)cc3C2Cc2ccc(OC)c(OC)c2)cc1OC` (stereo not drawn), the viability (% of DMSO control) is 135% [at 5.15 µM] (inactive).

`CCN1CCN(Cc2ccc(-c3cc4c(N[C@H](C)c5ccccc5)ncnc4[nH]3)cc2)CC1`: the Potency was 0.166 µM (active).

Turning to `Cc1ccc(CN2CCNCC2)cc1NC(=O)CNc1ccc(F)c(F)c1`, the Potency was 29.6 µM (active).

For `CC(C)c1ccccc1Cc1cc(C(=O)Nc2ccc(S(=O)(=O)c3ccccc3C(C)(C)C)cc2)c(O)c(O)c1O`, the Potency was 13.2 µM (active).

Turning to `Nc1ccc(S(=O)(=O)Nc2ncccn2)cc1`, the “viability (% of DMSO control)” value was 120% (inactive).

Regarding `C[C@]12CC[C@H](O)CC1=CCC1C2CC[C@]2(C)C(n3cnc4ccccc43)=CCC12` (stereo partly drawn), the “viability (% of DMSO control)” value is 121% (inactive).

With `COc1cc(C)c(Sc2cnc(NC(=O)c3ccc(CNC(C)C(C)C)cc3)s2)cc1C(=O)N1CCN(C(C)=O)CC1` (stereo not drawn), the Potency was 23.5 µM (active).

As for `Cc1ccc2nc(NC(=O)CSc3nc4c(c(=O)n3-c3ccccc3)SCC4)sc2c1`, the Potency is 20.9 µM (active).

Take `COc1cccc(-c2ccc(NC(=O)C3=C(C(=O)O)CCC3)c(F)c2)c1`: the Potency is 13.2 µM (active).

As to `Cc1coc2c1C(=O)C(=O)c1c-2ccc2c1CCCC2(C)C`, the “viability (% of DMSO control)” value was 112% (inactive).

With `CCCn1c(=O)c2[nH]c(-c3cnn(Cc4cccc(C(F)(F)F)c4)c3)nc2n(CC)c1=O`, the “viability (% of DMSO control)” value was 163% (inactive).

On to `O=C(O)Cn1nnc(-c2cc(N3CCC(Oc4cc(F)ccc4Br)CC3)no2)n1`, for which the “viability (% of DMSO control)” value was 138% (inactive).

Consider `COc1cc2c(Nc3ccc(NC(=O)c4ccccc4)cc3)ncnc2cc1OCCCN1CCOCC1`, for which the Potency is 23.5 µM (active).

On to `CN(C)c1nc(Cc2ccc(NC(=O)c3ccc4ccccc4c3)cc2)nc(Cl)c1CC(=O)O`, for which the “viability (% of DMSO control)” value was 126% (inactive).

With `COC(=O)C1=C(C)NC(C)=C(C(=O)OCCN2CCN(C(c3ccccc3)c3ccccc3)CC2)C1c1cccc([N+](=O)[O-])c1` (stereo not drawn), the “viability (% of DMSO control)” value is 127% (inactive).

Source of the values: PubChem BioAssay (NCATS).
